SMILES strings stand for the structures. Activity calls are given as the source filed them.

Test [1] is described as follows: E. coli DRC41 culture turbidity changes, primary screen, E. coli filamentation inducer project, strain DRC41, OD650, 48 h (AID 1152).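 Note: E. coli MC1000 strain DRC41 lacking acrAB efflux pump and sulA.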 The following applies: E. coli DRC41 (acrAB sulA), higher = more signal, called active from +8 up or from −8 down.
Test [2] is described as follows: small-molecule binders of probe aLefty1, primary screen, biochemical, small-molecule microarray, 635/667 nm fluorescence (AID 1153).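 Note: score merges spot fluorescence with signal-to-noise ratio from the scanned slide images.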 The following applies: higher = more signal.
Test [3] in a line: PSAC antagonists in infected red cells, primary screen, cell-based, P. falciparum Indochina, OD700, 1 h (AID 1154). The conditions noted are these: P. falciparum Indochina infected RBC osmotic lysis, higher = more signal, called active from +8 up or from −8 down.
Test [4] in a line: PSAC antagonists in infected red cells, primary screen, cell-based, P. falciparum Indochina, OD700, 2 h (AID 1155).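 Note: lysis reports solute entry through the parasite surface anion channel PSAC; channel blockers reduce lysis of infected cells.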 The following applies: P. falciparum Indochina infected erythrocytes, osmotic lysis OD700; higher = more signal, called active from +8 up or from −8 down.
Test [5] in a line: osmotic lysis modulators in infected erythrocytes, primary screen, PSAC antagonist project, cell-based, P. falciparum Indochina, OD700, 3 h (AID 1156). The following applies: higher = more signal, called active from +8 up or from −8 down.
Test [6] can be described thus: PSAC antagonists in infected red cells, primary screen, cell-based, P. falciparum Indochina, OD700, 18 h (AID 1157). The following applies: P. falciparum Indochina infected erythrocytes, osmotic lysis OD700, 18 h; higher = more signal, called active from +8 up or from −8 down.
Test [7] can be described thus: modulators of S6 phosphorylation in cells, primary screen, cell-based, A549, cytoblot, luminescence, serum-stimulated (AID 1158).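 Note: serum-stimulated A549 lung adenocarcinoma cells; signal is phosphorylated S6 detected by cytoblot immunostaining with HRP secondary.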 The following applies: A549 phospho-S6 cytoblot, 5 h, higher = more signal.
The target in test [8] is NADPH oxidase 2 (Homo sapiens) (UniProt P04839). As to the kind of experiment: NOX2-dependent H2O2 signal modulators, primary screen, NOX inhibitor project, cell-based, HEK293-NOX2, PMA-stimulated, Amplex Red fluorescence (AID 1159). Note: test concentration not given here. The following applies: 45 min, higher = more signal, called active from +8 up or from −8 down.
NADPH oxidase 2 (Homo sapiens), sequence (P04839 whole entry, looked up): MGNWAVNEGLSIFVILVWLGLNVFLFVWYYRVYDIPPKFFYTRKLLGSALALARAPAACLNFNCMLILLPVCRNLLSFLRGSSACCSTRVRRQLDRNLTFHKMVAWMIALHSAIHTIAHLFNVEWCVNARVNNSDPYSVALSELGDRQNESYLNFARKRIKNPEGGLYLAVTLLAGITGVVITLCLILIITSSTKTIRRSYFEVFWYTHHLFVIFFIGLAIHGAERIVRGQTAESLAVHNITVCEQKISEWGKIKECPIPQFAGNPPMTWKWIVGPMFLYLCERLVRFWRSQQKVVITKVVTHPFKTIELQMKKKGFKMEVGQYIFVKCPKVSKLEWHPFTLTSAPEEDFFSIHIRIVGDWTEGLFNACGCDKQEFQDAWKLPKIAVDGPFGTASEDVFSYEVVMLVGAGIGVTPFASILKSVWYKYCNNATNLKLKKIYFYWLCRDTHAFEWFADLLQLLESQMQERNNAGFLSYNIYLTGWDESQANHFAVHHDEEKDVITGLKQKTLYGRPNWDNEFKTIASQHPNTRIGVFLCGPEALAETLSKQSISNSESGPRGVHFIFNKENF
The target in test [9] is NADPH oxidase 4 (Homo sapiens) (UniProt Q9NPH5). As to the kind of experiment: NOX4-dependent H2O2 signal modulators, primary screen, NOX inhibitor project, cell-based, HEK293-NOX4, tetracycline-induced, Amplex Red fluorescence (AID 1160). The conditions noted are these: 45 min, higher = more signal, called active from +8 up or from −8 down.
NADPH oxidase 4 (Homo sapiens), sequence (Q9NPH5 whole entry, looked up): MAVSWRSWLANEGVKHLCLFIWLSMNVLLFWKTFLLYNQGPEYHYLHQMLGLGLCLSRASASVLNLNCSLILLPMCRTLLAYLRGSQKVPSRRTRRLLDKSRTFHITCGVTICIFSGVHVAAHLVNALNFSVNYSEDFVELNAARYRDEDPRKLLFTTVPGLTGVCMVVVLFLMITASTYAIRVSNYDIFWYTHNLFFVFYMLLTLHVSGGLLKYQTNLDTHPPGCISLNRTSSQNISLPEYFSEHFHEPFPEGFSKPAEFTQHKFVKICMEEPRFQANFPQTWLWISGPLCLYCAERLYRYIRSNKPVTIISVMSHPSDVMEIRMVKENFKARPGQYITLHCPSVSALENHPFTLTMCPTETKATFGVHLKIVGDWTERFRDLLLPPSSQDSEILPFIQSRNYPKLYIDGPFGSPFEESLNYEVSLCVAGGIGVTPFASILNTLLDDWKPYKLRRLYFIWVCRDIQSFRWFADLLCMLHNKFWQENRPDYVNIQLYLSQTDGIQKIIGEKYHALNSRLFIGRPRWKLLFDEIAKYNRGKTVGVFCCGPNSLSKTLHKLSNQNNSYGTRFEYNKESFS
In test [10] the target is NADPH oxidase 5 (Homo sapiens) (UniProt Q96PH1). As to the kind of experiment: NOX5-dependent H2O2 signal modulators, primary screen, NOX inhibitor project, cell-based, HEK293-NOX5, Amplex Red fluorescence (AID 1161). The following applies: HEK293-NOX5, ionomycin, 45 min, higher = more signal.
NADPH oxidase 5 (Homo sapiens), sequence (Q96PH1 whole entry, looked up): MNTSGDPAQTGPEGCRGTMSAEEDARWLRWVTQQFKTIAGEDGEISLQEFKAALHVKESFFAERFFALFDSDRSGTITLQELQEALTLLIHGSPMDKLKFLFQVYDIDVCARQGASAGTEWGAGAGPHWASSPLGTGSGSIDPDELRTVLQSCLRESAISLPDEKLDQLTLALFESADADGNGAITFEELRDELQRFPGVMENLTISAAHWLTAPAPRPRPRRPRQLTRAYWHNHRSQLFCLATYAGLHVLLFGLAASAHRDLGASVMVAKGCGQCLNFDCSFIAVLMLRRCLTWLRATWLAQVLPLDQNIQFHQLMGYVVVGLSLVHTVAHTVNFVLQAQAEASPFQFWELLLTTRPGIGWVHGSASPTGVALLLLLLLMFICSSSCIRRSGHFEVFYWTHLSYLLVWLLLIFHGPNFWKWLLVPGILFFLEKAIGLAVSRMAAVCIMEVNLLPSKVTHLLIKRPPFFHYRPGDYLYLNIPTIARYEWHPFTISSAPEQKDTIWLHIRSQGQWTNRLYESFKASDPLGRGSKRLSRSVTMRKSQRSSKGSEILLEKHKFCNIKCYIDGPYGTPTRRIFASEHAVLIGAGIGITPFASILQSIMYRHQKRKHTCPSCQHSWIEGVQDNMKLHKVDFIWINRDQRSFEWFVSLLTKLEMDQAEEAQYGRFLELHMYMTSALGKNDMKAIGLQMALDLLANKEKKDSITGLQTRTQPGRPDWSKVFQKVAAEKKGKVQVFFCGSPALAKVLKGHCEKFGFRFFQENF

As for `O=C1OCC=C[C@H]2OC34C=CCN(Cc5ccccc5)C(=O)[C@H]3N(CCO)C(=O)[C@@H]4[C@@H]12` (stereo not given in full), the z-score in test [1] is 2.41 (inactive); in test [3] it was 0.286 (inactive); in test [4], -0.44 (inactive); in test [5], -1.32 (inactive); in test [6], -1.34 (inactive); in [7], 0.262. Besides, the figures for the z-score in [8], in [9] and in test [10] were 1.53 (inactive), 1.18 (inactive) and 1.75, respectively. For the same compound, the composite z-score in test [2] is -0.0104.

Take `CCCNC(=O)[C@@]1(Sc2ccc(C)cc2)CC(=O)N(Cc2ccccc2Cl)[C@@H]1c1ccc(CO)cc1`: the z-score was 2.06 (inactive) in [1]; 3.09 (inactive) in test [3]; -0.114 (inactive) in test [4]; -1.35 (inactive) in [5]; -0.772 (inactive) in test [6]; 3.71 in test [7]. Further, the z-score is -0.773 (inactive) in test [8], -0.99 (inactive) in [9] and -0.176 in test [10]. The composite z-score in test [2] was determined as 0.369.

Turning to `C=C(COC)/C(=C/C[C@H](OC(C)=O)c1ccc(OCCO)cc1)c1cnc2ccccc2c1`, the z-score in [1] is 1.25 (inactive); in test [3], 13.5 (active); in test [4], -0.0743 (inactive); in [5] it was 1.05 (inactive); in test [6], -0.947 (inactive); in test [7] it was -0.117. In addition, the z-score in test [8] is 1.32 (inactive); in test [9], 0.767 (inactive); in test [10] it was -0.593. The compound further registered a composite z-score in [2] of 0.199.

As to `C=C(C)[C@@H]1CC=C(C(O)C2C=CC3C(=O)NC(=O)C3N2Nc2ccccn2)CC1` (stereo not given in full), the z-score in [1] was -1.56 (inactive); in [3], 0.671 (inactive); in test [4], 0.613 (inactive); in [5] it was 0.0385 (inactive); in test [6] it was 0.876 (inactive); in [7] it was -1.11. Moreover, the results for the z-score in [8], in test [9] and in [10] were -1.02 (inactive), -2.89 (inactive) and -2.69, respectively. In [2], the composite z-score was determined as 0.497.

For `COCCOC(=O)N1C(=O)[C@@]2(c3cc(C#CC4(O)CCCCCC4)ccc31)[C@H](C(=O)N1CCCCCCC1)[C@H]1C(=O)O[C@H](c3ccccc3)[C@H](c3ccccc3)N1[C@@H]2c1ccc(O)cc1`, the z-score was 1.13 (inactive) in test [1]; 0.908 (inactive) in [3]; 0.128 (inactive) in [4]; -0.373 (inactive) in [5]; -0.763 (inactive) in test [6]; 1.49 in test [7]. For the same compound, the z-score is 1.5 (inactive) in [8], 0.372 (inactive) in test [9] and 2.35 in [10]. The same compound registered a composite z-score in test [2] of 2.25.

Turning to `NC(=O)[C@H]1[C@@H]2C(=O)O[C@@H](c3ccccc3)[C@@H](c3ccccc3)N2[C@@H](c2ccc(O)cc2)[C@]12C(=O)Nc1ccc(C#CCCO)cc12`, the z-score was -0.331 (inactive) in test [1]; 5.17 (inactive) in test [3]; 0.92 (inactive) in [4]; 0.696 (inactive) in [5]; 0.442 (inactive) in test [6]; -0.289 in test [7]. Further, the z-score is 0.482 (inactive) in test [8], -0.661 (inactive) in [9] and 0.563 in [10]. The compound also had a composite z-score in test [2] of -0.0559.

With `CC(C)CN1C(=O)[C@@]2(Cc3ccccc31)c1ccccc1C(=O)N(C1CCCCC1)[C@H]2c1ccc(CO)cc1`, the z-score is 1.83 (inactive) in test [1]; 0.838 (inactive) in [3]; -0.528 (inactive) in test [4]; -0.0544 (inactive) in [5]; -1.24 (inactive) in [6]; 2.22 in test [7]. The figures for the z-score in test [8], in [9] and in test [10] were -0.236 (inactive), -1.31 (inactive) and 0.441, respectively. This compound also came in with a composite z-score in test [2] of -0.101.

For the compound `COCCOC(=O)N1C(=O)[C@@]2(c3cc(C#CCC(C(=O)OC)C(=O)OC)ccc31)[C@H](c1ccccc1OCCO)N1[C@H](c3ccccc3)[C@H](c3ccccc3)OC(=O)[C@H]1[C@@H]2C(=O)N1CCCCCCC1`, the z-score in test [1] is 0.0371 (inactive); in test [3] it was 0.998 (inactive); in test [4], 1.01 (inactive); in test [5], 0.259 (inactive); in test [6], 0.508 (inactive); in test [7], 0.0992. Further, the z-score in [8] is 0.0483 (inactive); in test [9] it was 0.309 (inactive); in test [10], 1.52. In addition, the composite z-score in test [2] came to 2.43.

In the case of `C#CCNC(/C=C/c1ccccc1)CO` (stereo not given), the z-score in test [1] was -0.759 (inactive); in test [3], -0.181 (inactive); in test [4], 0.36 (inactive); in test [5], 0.286 (inactive); in test [6], 0.0834 (inactive); in test [7] it was 0.168. In addition, the z-score in test [8] is -0.867 (inactive); in test [9] it was 0.813 (inactive); in test [10], -0.548. For the same compound, the composite z-score in test [2] is -0.252.

`COCCOC(=O)N1C(=O)[C@@]2(c3cc(C#CC4=CCCCC4)ccc31)[C@H](c1ccc(O)cc1)N1[C@H](c3ccccc3)[C@H](c3ccccc3)OC(=O)[C@H]1[C@@H]2C(=O)N1CCCCCCC1`: the z-score in test [1] was 1.65 (inactive); in test [3], -0.138 (inactive); in test [4] it was -0.321 (inactive); in [5], -0.52 (inactive); in test [6] it was 0.389 (inactive); in test [7] it was -0.137. For the same compound, the z-score in test [8] is 1.06 (inactive); in [9] it was 0.325 (inactive); in [10] it was 1.53. For the same compound, the composite z-score in test [2] is 1.49.

`CCCNC(=O)[C@@H]1c2ccccc2C(=O)N(C2CCCCC2)[C@H]1c1ccc(CO)cc1`: the z-score in [1] is -0.401 (inactive); in test [3] it was 11 (active); in test [4] it was 0.867 (inactive); in [5], 1.06 (inactive); in test [6] it was 0.72 (inactive); in [7] it was -0.326. Also, the z-score is 0.747 (inactive) in test [8], -0.201 (inactive) in test [9] and -1.24 in test [10]. In test [2], this compound yielded a composite z-score of 0.14.

With `C=CCc1cccc([C@@H]2[C@@H](C)CC[C@H]3C(=O)N4[C@H](c5cccc(CC=C)c5)[C@@H](C)CC[C@H]4C(=O)N23)c1`, the z-score in [1] was 0.0258 (inactive); in test [3] it was 5.32 (inactive); in test [4], 1.46 (inactive); in test [5], 2.14 (inactive); in test [6], 0.738 (inactive); in [7], -0.0433. For the same compound, the values for the z-score in test [8], in test [9] and in test [10] were -0.23 (inactive), -0.0735 (inactive) and -1.48, respectively. This compound also yielded a composite z-score in [2] of 0.142.

As for `O=C1OCC=C[C@H]2OC34C=CCN(Cc5ccccc5)C(=O)[C@H]3N(CCCCCO)C(=O)[C@@H]4[C@@H]12` (stereo not given in full), the z-score in [1] was 2.14 (inactive); in [3], 1.52 (inactive); in test [4], -0.426 (inactive); in [5], -0.912 (inactive); in [6], -1.34 (inactive); in test [7] it was 1.19. Further, the z-score is 2.15 (inactive) in [8], 0.352 (inactive) in test [9] and 1.51 in [10]. The composite z-score in test [2] was -0.44.

For the origin of these results see PubChem BioAssay.
